The panel holds about 83,000 compounds, 20% with a hit somewhere; the sample as a whole holds those more often.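 How to read the values: 0–100, growth inhibition (40 = 60% inhibited); 0, no net growth; -100 to 0, cell death (-40 = 40% of starting cells died; -100 = all dead).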 A number with no mark means an inactive call. Calls of active or inactive are those of the source. The calls were made as follows: active = growth percent below 10; inactive = the rest.
Each compound was assayed on U251 CNS (assay: NCI-60 one-dose screen, 48 h (100 = growth as untreated, 0 = no growth, -100 = all killed)). Conditions: 10 µM unless noted.

Row | Structure (SMILES) | growth
1 | CC(C)(C)c1[nH]nc2c1C(c1cc3ccccc3[nH]c1=O)Nc1cc(C(=O)OCc3ccccc3)ccc1N2 (stereo not drawn) | 51.6%
2 | COc1ccc2nc(-c3c(-c4ccccc4)nc4ncccn34)[nH]c2c1 | 99.5%
3 | O=C1NC(=Nc2ccc(S(=O)(=O)Nc3nccs3)cc2)S/C1=C\c1coc2ccccc2c1=O | 102%
4 | CC(C)=CCC[C@](C)(O)[C@H]1CC[C@]2(C)[C@@H]1CC[C@@H]1[C@@]3(C)C/C(=C/c4ccc(Br)cc4)C(=O)C(C)(C)[C@@H]3CC[C@]12C | 86.9%
5 | O=c1c2sc3ncc(Br)cc3c2ncn1-c1cccc(Cl)c1 | 33.4%
6 | O=Cc1nc2ccccc2[nH]1 | 92.2%
7 | CCc1ccc(-c2ccc(Nc3ccccc3)nn2)cc1S(N)(=O)=O | 80.8%
8 | COc1ccc(-c2nc3ccccn3c2-c2nc3ccc(Cl)cc3[nH]2)cc1 | 92.9%
9 | Cn1cc(-c2nc(-c3c[nH]c4ncccc34)cs2)c2ccccc21 | 96.6%
10 | COc1ccc2c(c1)C/C(=C\c1cc(-c3ccc4c(c3)OCO4)n[nH]1)C2=O | 94.8%
11 | Nc1ccc(Br)cn1 | 108%
12 | Cc1nn(-c2ccc(Br)cc2)c2nc3[nH]c(=O)[nH]c(=O)c3nc12 | 101%
13 | Cn1cc(-c2csc(-c3cn(C(=O)OC(C)(C)C)c4ccccc34)n2)c2cccnc21 | 61.7%
14 | CC(C)(C)c1ccc(OCCCCCCCN2CCNCC2)cc1 | 12.9%
15 | Nc1ccc(Cl)cn1 | 94.3%
16 | Cc1ccc(-c2nc([P+](c3ccccc3)(c3ccccc3)c3ccccc3)c(N3CCOCC3)o2)cc1 | 12.4%
17 | c1ccc2[nH]c(-c3cc(-c4ccc5c(c4)OCO5)n[nH]3)nc2c1 | 36.6%
18 | Nc1c(C(=O)Nc2cccc(Br)c2)sc2nc3c(cc12)C(=O)CCC3 | 37.7%
19 | COc1cccc(NC(=O)c2sc3nc4c(cc3c2N)C(=O)CCC4)c1 | 14.3%

Row | Structure (SMILES) | growth
20 | C=C(C)[C@@H]1CC[C@]2(C)[C@H](CC=C3[C@@H]4CC(C)(C)CC[C@]4(C=O)CC[C@]32C)[C@@]1(C)CCCN | 69.6%
21 | CC(C)(C)c1cc(-n2c(-c3ccc(Cl)cc3)nc3cc(C(=O)Nc4ccc(Cl)cc4)ccc32)n[nH]1 | 53.2%
22 | O=c1c(CNc2ccc(S(=O)(=O)Nc3nccs3)cc2)coc2ccccc12 | 95.4%
23 | COc1cc(-c2cc(-c3nc4ccc(F)cc4[nH]3)[nH]n2)cc(OC)c1OC | 46.2%
24 | O=C1C(Cl)=C(Nc2ccc(S(=O)(=O)c3ccc(NC4=C(Cl)C(=O)c5ccccc5C4=O)cc3)cc2)C(=O)c2ccccc21 | 5.68% (active)
25 | Fc1ccc2nc(-c3cc(-c4ccc5c(c4)OCO5)n[nH]3)[nH]c2c1 | 41.1%
26 | O=c1c(CNc2ccc(S(=O)(=O)Nc3ncccn3)cc2)coc2ccccc12 | 93.3%
27 | COc1ccc(-c2cc(/C=C/C(=O)c3ccc(N)cc3)[nH]n2)cc1 | 14.4%
28 | COC(=O)[C@]12CC[C@@H](C(=O)/C=C/c3cccnc3)[C@@H]1[C@H]1CC[C@@H]3[C@@]4(C)C/C(=C/c5cccnc5)C(=O)C(C)(C)[C@@H]4CC[C@@]3(C)[C@]1(C)CC2 | -87.9% (active)
29 | NC1(N)C=CC2=C(C=C1)C1(N)C3=C(C=CC(N)(N)C=C3)N2C2(N)C3=C(C=CC(N)(N)C=C3)N1C1=C2C=CC(N)(N)C=C1 | 83.3%
30 | CCCCC(=O)OC1CCCCC1C (stereo not drawn) | 85.6%
31 | COc1ccc(/C=C/C(=O)NCCO)cc1 | 94.8%
32 | COc1ccc2c(c1)C/C(=C\c1cc(-c3cc(OC)c(OC)c(OC)c3)n[nH]1)C2=O | 92.3%
33 | COc1ccc(NC(=O)c2ccc3c(c2)nc(-c2cc4ccccc4[nH]c2=O)n3-c2cc(C(C)(C)C)[nH]n2)cc1 | 85.6%
34 | COc1ccc2nc(-c3cc(-c4cc(OC)c(OC)c(OC)c4)n[nH]3)[nH]c2c1 | 39.3%
35 | Nc1nc2c(c(=O)[nH]1)C(c1ccc3c(c1)OCO3)C=C(C(=O)O)N2 (stereo not drawn) | 101%
36 | COc1ccc(-c2cc(/C=C/C(=O)c3ccc(OC)c(OC)c3)[nH]n2)cc1 | 4.42% (active)
37 | COc1cc2c(cc1OC)C(=O)/C(=C/c1cc(-c3ccc4c(c3)OCO4)n[nH]1)C2 | -75.5% (active)
38 | COc1cc(-c2cc(-c3nc4ccccc4[nH]3)[nH]n2)cc(OC)c1OC | 55.8%

From PubChem BioAssay (NCI)
